Source: PubChem BioAssay
Pf growth 48h = Primary qHTS for delayed death inhibitors of the malarial parasite plastid, 48 hour incubation. P. falciparum luciferase growth in erythrocytes, 48 h. 5.9% of 310,000 active. AID 504832, 2011. Potency, µM (highest dose often 28.7 µM), most hits filed as inhibitors
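Here the parasites carry a stable luciferase gene and grow inside erythrocytes in Albumax-based RPMI medium with compound for one erythrocytic cycle. Activity is scored as loss of luminescent signal.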
CHX counter = Cycloheximide Counterscreen for Small Molecule Inhibitors of Shiga Toxin; cell reporter, cycloheximide protein synthesis inhibition counterscreen; max response, %; 12% of 300,000 active; AID 2314, 2010; in the data active = max response mostly above about 13%, no sharp cut-off; inactive = mostly below about 14%; also: read at 38.3 µM for the half of the compounds with a filed dose
AMA1 RON2 block = qHTS for Inhibitors of AMA1-RON; Towards Development of Antimalarial Drug Lead: Primary Screen | AlphaScreen AMA1-biotinylated RON2 peptide binding | Potency, µM (top dose mostly 58.2 µM), hits mostly inhibitors | Plasmodium falciparum AMA1 (3D7) - RON2 peptide interaction | 0.2% of 360,000 active; also: nearly all actives have a fitted effect of over 45% in size
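AMA1 (3D7) with his tag at 25 nM final met compounds first, then biotinylated RON2 peptide at 25 nM; detection used donor plus acceptor beads, 10 µg/mL apiece, read by AlphaScreen after 30 min at room temperature.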
Pf growth 96h = Primary qHTS for delayed death inhibitors of the malarial parasite plastid, 96 hour incubation | 6.9% of 320,000 active | Potency, µM (series often up to 28.7 µM), most hits filed as inhibitors | P. falciparum luciferase reporter growth, 96 h
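P. falciparum expressing integrated firefly luciferase grown in erythrocytes (2% hematocrit, 0.05% parasitemia final) with compounds for 96 hours at 37 C, 5% CO2. Growth inhibition read as loss of luminescence after adding luciferase detection reagent.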
Shiga inhibitor = A qHTS for Small Molecule Inhibitors of Shiga Toxin. 9.2% of 290,000 active. AID 2315, 2010. inhibition, % at 38.7 µM. Vero cells, Shiga toxin protein synthesis inhibition reporter; in the data active = inhibition mostly above about 28%, no sharp cut-off; inactive = mostly below about 43%
HCV inhibitor = qHTS Assay for Inhibitors of Hepatitis C Virus (HCV). Huh7.5.1 HCVcc-Cre infection, luciferase reporter, 44 h. Potency, µM (titrated, usually from 41.8 µM), hits mostly inhibitors. 3.4% of 340,000 active
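HCVcc-Cre virus at an moi near 0.5 was added right after compound to cells cultured 4 h from seeding (1,000 cells/well). Luciferase activity was determined 44 h later, 15 min after substrate addition at RT.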
Numbers stand for hits; i = inactive; ? = inconclusive; nt = no result shown; [ ] = remark or other dose. An excerpt weighted towards active compounds, which were near 21% of everything screened. Unless noted, calls follow the shape of the dose curve; as a rule, active = well fitted curve in the direction sought with a large enough effect; inconclusive = small, poorly fitted or top-dose-only effect, or another doubt; inactive = no such curve, though single readings can be large; an effect the other way counts as inactive or inconclusive.

SMILES	Pf growth 48h	CHX counter	AMA1 RON2 block	Pf growth 96h	Shiga inhibitor	HCV inhibitor
CN(C)C(CNC(=O)c1ccc2c(=O)n(-c3ccccc3F)c(=S)[nH]c2c1)Cc1ccccc1 (configuration not stated)	?	i	i	?	i	2.2µM
COc1ccc(C2c3c(ncn(CCN4CCOCC4)c3=N)Oc3ccc4ccccc4c32)cc1 (configuration not stated)	9.3µM	i	i	nt	i	?
Cc1cccn2c(=O)c3cc(C#N)c(=NC(=O)c4cccs4)n(CC(C)C)c3nc12	i	i	i	i	i	i
Cc1cccc(C(=O)Nc2cccc(C(=O)N/N=C/c3ccc4c(c3)OCO4)c2)c1	i	39.7	i	i	78.5	?
COc1ccc2cc(-c3ccccc3)c(=O)oc2c1	i	32	i	i	52	?
O=C1N(c2ccccc2C(F)(F)F)O[C@@]1(c1ccccc1)C1CCCC1	0.74µM	nt	i	0.83µM	nt	i
CN(C)C(CN=C1NS(=O)(=O)c2ccccc21)c1ccco1 (configuration not stated)	i	i	i	i	i	i
CCCCOc1ccc(S(=O)(=O)Nc2ccc(NC(C)=O)cc2)cc1	i	i	i	?	i	8.9µM
CC(C)CC1Nc2ncnc(N3CCCCC3)c2N(Cc2ccccc2)C1=O (configuration not stated)	12µM	nt	i	?	nt	i
CCC(C)c1ccc(NC(=S)Nc2ccc(OC)cc2)cc1 (configuration not stated)	i	i	i	i	i	?
CCCc1cc(C(=O)N2CCCC(Cc3cccc(Cl)c3)(C(=O)OCC)C2)n(C)n1 (configuration not stated)	?	i	i	?	65	?
O=c1oc2ccccc2n1CCCCCn1c(=O)oc2ccccc21	?	i	i	?	i	i
COc1ccc(C(=O)O/N=C(\N)c2ccc(OC)c(OC)c2)c(OC)c1	i	48	i	i	93	13µM
CCC(C)[C@H]1CN=C(N)N1CCc1cc(C(F)(F)F)cc(C(F)(F)F)c1 (some centres not stated)	4.7µM	i	i	2.1µM	i	i
Cc1ccc(-c2nnc(N3CCN(C(=O)COc4ccccc4)CC3)c3ccccc23)cc1	nt	i	i	5.2µM	i	13µM
COc1ccc(/C=C2\CN(Cc3ccccc3)C/C(=C\c3ccc(OC)c(O)c3)C2=O)cc1O	3.3µM	14	i	3.7µM	i	6.3µM
Cc1noc(C)c1-c1ccc(C(=O)NCCC(F)(F)F)c2occc12	nt	nt	i	nt	nt	nt
CCc1ccc(C(=O)Nc2nc(C)cs2)s1	i	40.8	i	i	35.6	i
CCCCNC(=O)C1C(c2ccccc2)=Nc2ccccc2N1C(=O)c1ccc(C)cc1 (configuration not stated)	nt	nt	i	nt	nt	nt
COc1ccc(NC(=O)CSc2nnnn2C)cc1	i	i	i	?	i	i
CCCc1cc(=O)oc2cc(OCC(=O)NCC(O)c3ccccc3)ccc12 (configuration not stated)	i	i	i	i	i	i
C[C@@H]1CN([C@@H](C)CO)C(=O)c2cc(Br)cnc2O[C@H]1CN(C)Cc1cccc(C(=O)O)c1	nt	nt	i	nt	nt	nt
CC(C)(C)c1ccc(S(=O)(=O)NC(=O)C2(C)CCN2C(=O)c2cccc3ccccc23)cc1 (configuration not stated)	nt	nt	i	nt	nt	nt
CN(CCOc1ccccc1)C(=S)Nc1ccc(OC(F)F)cc1	i	i	i	i	i	?
CCN1CCN(S(=O)(=O)c2ccc(Cl)c(C(=O)Nc3ccccc3N3CCCC3)c2)CC1	?	nt	i	?	nt	i
SMILES	Pf growth 48h	CHX counter	AMA1 RON2 block	Pf growth 96h	Shiga inhibitor	HCV inhibitor
Cc1cc(-c2ccccc2)nc(N/N=C/c2ccccc2)n1	i	32.3	i	i	55.1	?
CC(C)(Oc1ccc(Cl)cc1)C(=O)Nc1cccnc1	i	i	i	?	i	i
CCN(Cc1nc2ccccc2c(=O)[nH]1)C(=O)C1CC(=O)N(c2cccc3ccccc23)C1 (configuration not stated)	10.4µM	nt	i	?	nt	i
NC(=Nc1ccccc1)NN=Cc1c[nH]c2ccccc12	nt	nt	i	nt	nt	?
COc1ccc(N2CCCC2)c(NC(=O)c2ccc([N+](=O)[O-])o2)c1	?	i	i	?	i	?
O=C(NCc1ccc(-c2nc3ccccc3s2)cc1)c1cc2ccccc2o1	i	20	i	?	48	i
Cc1cc(C)cc(Nc2ccc(C(=O)O)cc2[N+](=O)[O-])c1	i	i	i	i	i	i
Cc1ccc(NC(=S)NCc2ccc(F)cc2)c(C)c1	?	i	i	?	i	i
CCN(C(=O)COC(=O)C(C)(C)Oc1ccc(Cl)cc1)c1c(N)n(Cc2ccccc2)c(=O)[nH]c1=O	nt	nt	i[11.6 µM]	nt	nt	i
COc1ccc(/C=N/N=C(\N)c2nonc2N)cc1OC	i	31	i	?	108	i
c1ccc(COC[C@H]2CO2)cc1	nt	i	nt	nt	i	nt
Cc1ccc(S(=O)(=O)N2C[C@@H](C)[C@]3(C2)[C@H](O)[C@H](OC(=O)NC2CCCC2)C[C@H]2C(=O)N(c4ccccc4)C(=O)[C@H]23)cc1	nt	nt	i	nt	nt	nt
COc1cccc(C(=O)Nc2nc3c(c(=O)[nH]2)CCCC3)c1	nt	20	i	i	i	i
CCCCn1nnnc1C(c1ccccc1OC(F)(F)F)N1CCN(C/C=C/c2ccccc2)CC1 (configuration not stated)	nt	nt	i	nt	nt	nt
COc1cc(CN2CCN(C(C)C)C(CCO)C2)ccc1OCc1ccccc1 (configuration not stated)	i	30.4	i	i	69.9	i
CNc1ccccc1-n1ccc(-c2ccccc2)n1	i	36	?	nt	86	?
CCCSc1nc(N)nc2c1ncn2C1OC(CO)C(O)C1O (configuration not stated)	nt	nt	i	nt	nt	i
COc1cc(C(=O)O/N=C(\N)c2ccccn2)cc(OC)c1OC	?	34	i	?	66	i
COc1c(C(CC(C)C)OC(C)=O)ccc2c1C(=O)OCc1cc(C)cc(O)c1O2 (configuration not stated)	8.28µM	i	i	i	i	2.51µM
C=CCSC1=C(C#N)C(c2ccccc2Cl)CC(=O)N1 (configuration not stated)	i	i	i	3.3µM	i	i
COc1ccc(OCCCC(=O)N2CCCc3ccccc32)cc1	i	i	i	nt	i	?
Cc1cc(C)c(S(=O)(=O)N2CCN(S(=O)(=O)N3CCOCC3)CC2)c(C)c1	i	i	i	2.33µM	i	?
COc1ccccc1OCCCn1c(=O)oc2ccc(C)cc21	i	i	i	nt	i	i
CN(C)/C=N/C(=S)Nc1ccccc1Cl	i	39	i	i	49	i
Cn1cnnc1SCC(=O)NNC(=O)c1ccc(Cl)cc1	i	i	i	i	i	i
CC(C)NC(=O)Nc1ccc2c(c1)C(=O)N([C@@H](C)CO)C[C@H](C)[C@H](CN(C)S(=O)(=O)c1ccccc1)OCCCC[C@H](C)O2	nt	nt	i	nt	nt	nt
